# POLH inh = DNA polymerase eta (human) inhibition. Q9Y253. recombinant Pol eta, fluorescent DNA replication assay. Potency, µM (top dose mostly 114 µM), without a hit: top-dose activity change, negative = inhibition, most hits filed as inhibitors. hit rate 1.2% among 390,000; further: potency means the concentration at half of the fitted maximal effect; on the % scale 0 is the no-effect control and ±100 the full control effect
#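 Pol eta (10 nM) was preincubated with compounds for 15 min at room temperature, after which fluorescent replication substrate (50 nM final) was added to start the reaction. Fluorescence was read kinetically at 0 and 10 min.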
# Pol beta inh = DNA polymerase beta (human) inhibition; P06746; Pol beta primer extension/strand displacement, fluorescence kinetic; Potency, µM (titrated, usually from 114 µM), for the others: at the top dose activity change, negative = inhibition, usual class: inhibitors; hit rate 1.3% among 340,000; further: potency means the concentration at half of the fitted maximal effect; on the % scale 0 is the no-effect control and ±100 the full control effect
#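 Pol beta (10 nM) and compounds were preincubated 15 min at room temperature, then 50 nM substrate (final) started primer extension/strand displacement. Reads were taken at 0 and 10 min; concentration-response data were fitted to a four-parameter Hill equation.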
# Pol kappa inh = blocks human DNA polymerase kappa activity; Q9UBT6; purified Pol kappa, fluorescent DNA synthesis assay, 10 min; Potency, µM (top dose mostly 107 µM), for inactives: at the highest dose activity, negative = inhibition, hits mostly inhibitors; hit rate 0.53% among 400,000; further: potency means the concentration at half of the fitted maximal effect; on the % scale 0 is the no-effect control and ±100 the full control effect
#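 First, compounds were pin-transferred onto 10 nM Pol kappa. After 15 min at room temperature, substrate was added to 50 nM final. Fluorescence was then measured kinetically at 0 and 10 min.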
# PI4K2A block = blocks human PI4K2A kinase activity; Q9BTU6; purified PI4K2A, ADP-Glo luminescence, 1 h; stronger effect = lower value; activity change, negative = inhibition, % at 76.9 µM; hit rate 0.13% among 420,000; AID 1346378; in the data active means activity change below about -50%; inconclusive means mostly about -30% to -49%;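 further: -100% = wells without enzyme as full effect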
#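 ADP-Glo luminescence measured ADP generated by PI4K2A enzyme (4 ug/mL before mixing) with 1.2 mM PI substrate (pre-mix) and 300 microM ATP (pre-mix). Tris pH7.5 buffer with MgCl2, Triton X-100; 1 h reaction at ambient temperature.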
# PI5P4Ka inh = inhibitors of human PI5P4K alpha | P48426 | PI5P4Kalpha enzyme, ADP-Glo luminescence, 60 min; stronger effect = lower value | max response, % | hit rate 1.2% among 330,000 | AID 652105; active means max response of -50% or lower; inconclusive means between -30% and -50%; inactive means -30% or higher; further: value at the top dose of about 77 µM; on the % scale 0 is the no-effect control and ±100 the full control effect
#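 Quantitative HTS of the MLSMR library against PI5P4Kalpha with substrate. ATP added last at 5 microM final; room temperature, 60 minutes. Remaining ATP depleted, ADP converted and read as luminescence.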
# Pol iota inh = blocks human DNA polymerase iota activity; Pol iota fluorescent replication assay, 10 min; hit rate 1% among 390,000; Potency, µM (top dose mostly 115 µM), inactives show top-dose activity, negative = inhibition, actives largely listed as inhibitors; Q9UNA4; further: potency means the concentration at half of the fitted maximal effect
# Target sequence (Q9UNA4 whole entry, looked up): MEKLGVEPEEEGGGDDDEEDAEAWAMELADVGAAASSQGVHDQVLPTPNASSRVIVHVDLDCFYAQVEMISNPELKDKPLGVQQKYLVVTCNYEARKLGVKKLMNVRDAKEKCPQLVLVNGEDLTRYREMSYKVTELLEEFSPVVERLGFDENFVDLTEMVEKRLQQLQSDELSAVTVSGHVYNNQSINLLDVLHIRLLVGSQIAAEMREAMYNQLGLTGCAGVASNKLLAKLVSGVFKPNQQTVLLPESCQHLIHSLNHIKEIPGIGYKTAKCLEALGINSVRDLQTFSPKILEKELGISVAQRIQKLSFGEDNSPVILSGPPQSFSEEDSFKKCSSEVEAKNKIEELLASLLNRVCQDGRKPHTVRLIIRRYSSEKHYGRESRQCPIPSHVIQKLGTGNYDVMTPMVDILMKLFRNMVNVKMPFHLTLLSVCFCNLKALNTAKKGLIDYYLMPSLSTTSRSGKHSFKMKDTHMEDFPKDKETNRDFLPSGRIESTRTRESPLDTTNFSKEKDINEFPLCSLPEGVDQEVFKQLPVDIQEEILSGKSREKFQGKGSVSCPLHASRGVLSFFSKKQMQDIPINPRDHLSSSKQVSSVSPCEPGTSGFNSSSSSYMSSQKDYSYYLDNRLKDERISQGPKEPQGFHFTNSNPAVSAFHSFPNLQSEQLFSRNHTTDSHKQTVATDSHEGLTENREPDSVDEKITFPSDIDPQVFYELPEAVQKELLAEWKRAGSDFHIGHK
#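 Fluorescent replication assay read twice, at 0 min and 10 min after adding 50 nM (final) substrate. Enzyme (10 nM) and compounds were first incubated 15 min at room temperature; enzyme-free buffer wells were negative controls.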
# Starred values were filed as active, the others as inactive; ? = inconclusive; . = no result given; [ ] = another dose, or the depositor's remark. Hits are enriched below; roughly 2.8% of the tested compounds scored in any of these assays. Unless noted, the call rests on the fitted dose curve; in most records, active means well fitted inhibition curve with a large enough effect; inconclusive means small, poorly fitted or top-dose-only effect, or another doubt; inactive means no such curve, though single readings can be large or run the other way.
SMILES,POLH inh,Pol beta inh,Pol kappa inh,PI4K2A block,PI5P4Ka inh,Pol iota inh
Cc1ccc(CNC(=O)c2nnn(CC(=O)Nc3cc(C)ccc3C)c2N)cc1,-11.8%,7.94µM*,-20.7%,1.4,.,-5.8%
O=C(O)c1ccccc1C(=O)Nc1cccc([N+](=O)[O-])c1,-6.5%,2.3%,-7.9%,5.5,0.3,-15.4%
O=C(NC1CC(=O)N(c2ccc(F)cc2)C1)C1CCCC1 (stereo not drawn),-11.1%,25.6%,-2.8%[60.1 µM],0.2,.,20.0%
C=CCn1c(SCC(=O)NC2CCCC2)nc2scc(-c3ccco3)c2c1=O,15.8µM*,25.1µM*,?,?,-83.4*,?
COc1cc(/C=N\NC(=O)c2sc(N)nc2C)cc(OC)c1OC,?,28.2µM*,?,-5.9,-9.2,7.08µM*
Cc1ccc(C(=O)c2oc3ccccc3c2NC(=O)C(C)Oc2ccccc2Cl)cc1 (stereo not drawn),-19.6%,22.1%,-9.2%,-3.1,.,-1.0%
Cc1cc(=O)[nH]c2ccc(O)cc12,.,.,?,.,.,79.4µM*
C=CCn1c(SCC(=O)Nc2ccc(C(=O)O)cc2)nc2scc(-c3ccccc3)c2c1=O,-14.8%,.,-8.3%,-2.3,-91.6*,-18.5%
COC(=O)[C@H](CCSC)NC(=O)Cn1cc(C)c(=O)[nH]c1=O,-10.3%,.,-3.9%,-0.8,-0.9,21.9%
Cc1ccc(-n2nc(C)c3c(C)c(CCC(=O)NCc4ccccc4Cl)c(C)nc32)cc1,.,2.4%,3.4%,1.4,.,32.9%
C(=C\c1ccco1)/C1=NN(c2ccccc2)C(c2ccco2)C1 (stereo not drawn),-5.0%,?,-11.3%,-3.4,-10.4,-1.4%
CC1=NNC(=O)/C1=C\c1cn(-c2ccccc2)nc1-c1ccc(F)cc1,-7.9%,6.2%,-8.8%,?,-13.2,25.1µM*
COc1cc(C2C(C(=O)Nc3ccccc3)=C(C)Nc3nnnn32)cc(OC)c1OC (stereo not drawn),-14.4%,18.9%,-7.9%,-1.7,.,11.3%
O=c1c2cnn(-c3ccccc3)c2ncn1Cc1ccco1,2.5%,-0.5%,-2.7%,2.3,1.1,16.2%
CCOc1cc(N2CCOCC2)c(OCC)cc1NC(C)C(=O)N1CCN(CC)CC1 (stereo not drawn),-7.5%,?,?,?,?,12.6µM*
CCc1ccccc1NC(=O)CCS(=O)(=O)c1ccc(OC)cc1,?,35.5µM*,-18.9%,4.3,-10.3,30.8%
Cc1ccsc1/C=N/n1c(-c2cc(-c3ccccc3)n[nH]2)n[nH]c1=S,?,11.2µM*,?,-1.4,-17.3,?
O=C(O)/C(=C\c1ccccc1Cl)c1ccc(S(=O)(=O)N2CCCCC2)s1,50.1µM*,?,-23.0%,-1.5,-26.8,?
COc1ccc(CNC(=O)Cc2c(C)c3c(cc(C)c4c(C)c(C)oc43)oc2=O)cc1,-16.8%,31.3%,7.2%,5.4,.,45.9%
COc1ccc2c(c1)c(CC(=O)OC/C=C(\C)CC/C=C(\C)CCC=C(C)C)c(C)n2C(=O)c1ccc(Cl)cc1,.,.,.,-0.6,.,.
C=C/C(C)=C/CC1C(=C)CCC2C(C)(C(=O)O)CCCC12C (stereo not drawn),7.08µM*,?,15.8µM*,-9.2,?,?
Cc1cc(S(=O)(=O)N2CCCC2)ccc1OCC(=O)NCc1ccco1,-17.0%,25.1µM*,-3.5%[60.1 µM],-1.9,.,?
CC(C)NC(=O)CCn1c(SCc2c(F)cccc2Cl)nc2c(sc3ccccc32)c1=O,-4.3%,-29.2%,-5.5%,-7.1,.,20.7%
Clc1ccc(C2=C3CCCCn4c(-c5ccccc5)c[n+](c43)C2)cc1,?,?,-11.3%,-5.3,?,10.7%
C[C@@H](O)[C@H]1C(=O)N2C(C(=O)O)=C([C@H]3CCCO3)S[C@H]12,.,.,.,3.1,.,.
